Source: PubChem BioAssay
Unmarked numbers belong to inactive results.

experiment: budding yeast growth changes without added modifier – OD600, strain BY4716, 24 h, basal condition, primary screen (AID 1173); conditions: S. cerevisiae BY4716 growth, OD600, 24 h; higher = more signal, called active from +8 up or from −8 down

Row | Structure (SMILES) | z-score
1 | CCOC(=O)C[C@H]1[C@H](OC(=O)c2cc3ccccc3oc2=O)[C@@H](NC(=O)c2ccc3ccccc3c2)c2cc(OCCCO)ccc2N1C(=O)Cc1ccc(OC)cc1 | -0.399
2 | CC(C)OC(=O)CC(=O)CC(O)c1ccc([N+](=O)[O-])cc1 (stereo not drawn) | -1.41
3 | CO[C@H]1O[C@H](CO)[C@@H](OC(=O)CCc2ccccc2)[C@H](OC(=O)c2cc3ccccc3[nH]2)[C@H]1OC(=O)c1cc2ccccc2[nH]1 | -1.14
4 | C=CCNC(=O)[C@@H]1[C@H]2C(=O)O[C@H](c3ccccc3)[C@H](c3ccccc3)N2[C@H](c2ccc(OCCO)cc2)[C@@]12C(=O)N(C(=O)OCCOC)c1ccc(C#CCCO)cc12 | -0.153
5 | COCCOC(=O)N1C(=O)[C@@]2(c3cc(C#CCCO)ccc31)[C@H](C(=O)N1CCCCCCC1)[C@H]1C(=O)O[C@H](c3ccccc3)[C@H](c3ccccc3)N1[C@@H]2c1ccccc1OCCO | 0.348
6 | COC(=O)[C@@]1(Cc2ccc(F)cc2)[C@H]2c3cc(C(=O)N4CCCC4)n(C)c3C[C@H]2CN1C(=O)c1ccccc1 | -1.24
7 | COC(=O)[C@@]1(Cc2ccc(F)cc2)[C@H]2c3cc(C(=O)N(C)C)n(Cc4ccc(O)c(OC)c4)c3C[C@H]2CN1C(=O)c1ccccc1 | 1.15
8 | C=CCC(OC(C)=O)[C@@H]1[C@@H](N(Cc2ccc(-c3cccc(C(F)(F)F)c3)o2)C(=O)c2ccc(C)cc2)c2cc(OCCCO)ccc2N1C(=O)Cc1ccc(OC)cc1 (stereo partly drawn) | -0.455
